# From PubChem BioAssay
# Calls of active or inactive are those of the source.
# How the values were obtained:
# [1] = compounds binding Alexa647 anti-His antibody – biochemical, small-molecule microarray, 635 nm fluorescence, artefact control for SMM control protein annotation, primary screen (AID 1128); conditions: higher = more signal;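 also: score merges feature fluorescence with signal-to-noise for each printed compound spot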
# [2] = tested on: Human papillomavirus type 1a E7 protein (residues 1-88); assay: HPV1a E7 small-molecule binders, primary screen, biochemical, small-molecule microarray, residues 1-88, 635 nm (AID 1129); conditions: small-molecule microarray binding, fluorescence 635 nm; higher = more signal
# [3] = biological target: Focal adhesion kinase 1 (Homo sapiens) (UniProt Q05397); assay: PTK2 protein binding on printed compound slides – biochemical, small-molecule microarray, 635/667 nm fluorescence, BSA, DTT, primary screen (AID 1130); conditions: 635 nm fluorescence, higher = more signal;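 also: composite of spot emission at 667 nm and signal to noise over triplicate slides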
# [4] = tested on: Fibrinogen (Alexa647-labelled); assay: Alexa647-fibrinogen binding to printed small molecules – biochemical, small-molecule microarray, 635/667 nm fluorescence, artefact control for SMM control-protein annotation, profiling panel (AID 1131); conditions: fibrinogen-A647 binding fluorescence, higher = more signal;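 also: z-score merges 667 nm fluorescence with per-spot signal-to-noise over triplicate slides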
# [5] = biological target: Follistatin (Homo sapiens) (UniProt P19883); assay: FST protein binding to printed compounds – biochemical, small-molecule microarray, 635/667 nm fluorescence, primary screen (AID 1132); conditions: 635 nm fluorescence, higher = more signal
# [6] = biological target: Fibroblast growth factor 2 (Homo sapiens) (UniProt P09038); assay: basic fibroblast growth factor binding to printed compounds – biochemical, small-molecule microarray, 635/667 nm fluorescence, primary screen (AID 1133); conditions: FGF2, fluorescence 635/667, higher = more signal
# [7] = JC-1 mitochondrial potential readout, lung cancer cells – cell-based, A549, JC-1 fluorescence, basal, 24 h, 100 nL, profiling panel (AID 1138); conditions: higher = more signal;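 also: A549 lung adenocarcinoma cells under basal conditions with no added stimulus; test concentration not given here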
# Lefty1 = Lefty1 protein binding to printed compounds – biochemical, small-molecule microarray, 635/667 nm fluorescence, primary screen (AID 1139); conditions: fluorescence 635/667, higher = more signal
# [8] = tested on: wheat germ agglutinin (Triticum aestivum), Alexa647-labelled; assay: Alexa647-WGA lectin binding to printed small molecules – biochemical, small-molecule microarray, 635/667 nm fluorescence, artefact control for SMM control-protein annotation, profiling panel (AID 1140); conditions: WGA-A647 binding, 635 nm fluorescence, higher = more signal;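 also: score merges 667 nm feature emission with signal to noise over triplicate slides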
# [9] = biological target: Luciferin 4-monooxygenase (Photinus pyralis) (UniProt P08659); assay: inhibition of purified Photinus pyralis luciferase – biochemical, luminescence, purified enzyme, 2006 set, primary screen (AID 1141); conditions: purified firefly luciferase, SteadyGlo luminescence, 30 min; higher = more signal, called active from +8 up or from −8 down;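 also: cell-free assay with purified firefly luciferase at 100 ng per well in PBS; test concentration not given here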
# Sequence of Luciferin 4-monooxygenase (Photinus pyralis) (P08659 whole entry, looked up): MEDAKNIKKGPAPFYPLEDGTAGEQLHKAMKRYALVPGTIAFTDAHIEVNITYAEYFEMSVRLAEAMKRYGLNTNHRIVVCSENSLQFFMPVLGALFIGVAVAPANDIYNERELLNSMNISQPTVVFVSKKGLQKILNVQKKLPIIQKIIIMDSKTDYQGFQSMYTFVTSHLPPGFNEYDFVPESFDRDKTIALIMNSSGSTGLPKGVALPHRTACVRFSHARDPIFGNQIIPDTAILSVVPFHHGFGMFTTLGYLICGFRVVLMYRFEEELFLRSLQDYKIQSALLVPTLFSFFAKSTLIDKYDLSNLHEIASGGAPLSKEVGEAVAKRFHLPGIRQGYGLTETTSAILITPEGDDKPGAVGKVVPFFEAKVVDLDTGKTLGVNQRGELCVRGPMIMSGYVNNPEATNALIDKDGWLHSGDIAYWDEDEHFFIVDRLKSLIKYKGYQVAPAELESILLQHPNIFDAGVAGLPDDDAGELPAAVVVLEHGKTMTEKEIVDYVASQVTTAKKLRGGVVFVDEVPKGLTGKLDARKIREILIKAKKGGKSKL
# Sequence of Follistatin (Homo sapiens) (P19883 whole entry, looked up): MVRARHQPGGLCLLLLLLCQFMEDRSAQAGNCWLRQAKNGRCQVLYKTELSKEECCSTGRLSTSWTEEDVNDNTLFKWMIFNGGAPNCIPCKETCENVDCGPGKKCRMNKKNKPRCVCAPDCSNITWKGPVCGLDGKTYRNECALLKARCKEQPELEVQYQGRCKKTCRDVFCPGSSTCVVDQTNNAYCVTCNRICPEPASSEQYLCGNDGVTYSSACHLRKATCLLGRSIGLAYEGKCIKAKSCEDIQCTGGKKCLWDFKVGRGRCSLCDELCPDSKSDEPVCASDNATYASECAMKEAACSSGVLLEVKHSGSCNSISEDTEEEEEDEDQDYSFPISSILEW
# Sequence of Focal adhesion kinase 1 (Homo sapiens) (Q05397 whole entry, looked up): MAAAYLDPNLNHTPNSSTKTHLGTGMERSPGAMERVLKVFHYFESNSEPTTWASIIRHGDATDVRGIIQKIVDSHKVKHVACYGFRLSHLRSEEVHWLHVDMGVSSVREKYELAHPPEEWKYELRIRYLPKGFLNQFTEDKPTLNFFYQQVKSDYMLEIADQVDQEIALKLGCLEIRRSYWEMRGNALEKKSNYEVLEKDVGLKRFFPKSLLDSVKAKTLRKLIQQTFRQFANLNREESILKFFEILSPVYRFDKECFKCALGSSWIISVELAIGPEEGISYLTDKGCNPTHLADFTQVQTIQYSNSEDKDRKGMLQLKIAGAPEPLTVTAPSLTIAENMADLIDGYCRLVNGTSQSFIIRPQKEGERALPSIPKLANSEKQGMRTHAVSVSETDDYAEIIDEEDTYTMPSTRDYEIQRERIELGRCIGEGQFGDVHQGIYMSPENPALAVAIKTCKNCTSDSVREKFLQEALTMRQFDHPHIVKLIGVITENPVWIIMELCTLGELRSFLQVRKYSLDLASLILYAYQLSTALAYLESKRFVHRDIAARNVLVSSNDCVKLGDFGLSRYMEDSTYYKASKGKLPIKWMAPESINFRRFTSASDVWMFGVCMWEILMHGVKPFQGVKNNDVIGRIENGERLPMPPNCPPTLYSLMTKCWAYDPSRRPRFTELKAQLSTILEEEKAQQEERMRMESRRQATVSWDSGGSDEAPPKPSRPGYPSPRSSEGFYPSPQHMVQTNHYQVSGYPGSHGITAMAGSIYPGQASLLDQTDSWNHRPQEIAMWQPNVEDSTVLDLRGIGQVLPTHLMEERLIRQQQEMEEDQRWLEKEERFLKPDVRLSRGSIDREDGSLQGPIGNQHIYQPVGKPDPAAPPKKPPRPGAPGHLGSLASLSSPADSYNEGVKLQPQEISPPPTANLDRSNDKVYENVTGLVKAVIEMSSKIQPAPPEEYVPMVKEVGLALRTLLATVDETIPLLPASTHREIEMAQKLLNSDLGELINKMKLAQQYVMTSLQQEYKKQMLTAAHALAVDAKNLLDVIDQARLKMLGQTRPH
# Sequence of Fibroblast growth factor 2 (Homo sapiens) (P09038 whole entry, looked up): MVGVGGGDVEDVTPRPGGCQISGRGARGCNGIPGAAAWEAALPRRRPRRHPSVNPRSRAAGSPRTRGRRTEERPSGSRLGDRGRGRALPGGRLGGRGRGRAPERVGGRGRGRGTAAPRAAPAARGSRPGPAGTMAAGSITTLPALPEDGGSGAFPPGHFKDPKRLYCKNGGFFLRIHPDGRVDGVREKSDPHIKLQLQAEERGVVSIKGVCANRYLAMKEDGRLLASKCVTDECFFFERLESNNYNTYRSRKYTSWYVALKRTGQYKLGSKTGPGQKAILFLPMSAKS
Compound,composite z-score [1],composite z-score [2],composite z-score [3],composite z-score [4],composite z-score [5],composite z-score [6],z-score [7],composite z-score (Lefty1),composite z-score [8],z-score [9]
C=CC[C@]1(C(=O)OC)N=C(c2ccc(OCCCO)cc2)O[C@H]1c1ccccc1N=[N+]=[N-],3.65,1.21,1.01,0.266,1.43,1.78,-0.674,1.12,0.291,-11 (active)
COc1ccc(NC(=O)O[C@H]2[C@H](OC(=O)Nc3ccc4c(c3)OCO4)[C@H](OC(=O)Nc3ccc4c(c3)OCO4)[C@@H](OC)O[C@@H]2CO)cc1,1.45,1.25,0.216,0.362,1.29,0.319,0.0258,0.293,0.8,-6.52 (inactive)
CCOC(=O)C[C@H]1[C@H](OC(=O)c2ccc(-c3ccccc3)cc2)[C@@H](NC(=O)c2ccc3ccccc3c2)c2cc(OCCCO)ccc2N1C(=O)c1ccccc1,0.137,1.05,0.19,0.118,0.0533,0.831,0.257,0.669,0.3,0.61 (inactive)
COCCOC(=O)N1C(=O)[C@@]2(c3cc(C#CCC(C(=O)OC)C(=O)OC)ccc31)[C@H](c1ccc(OCCO)cc1)N1[C@H](c3ccccc3)[C@H](c3ccccc3)OC(=O)[C@H]1[C@@H]2C(=O)N1CCCCCCC1,1,1.21,0.899,0.686,1.5,0.614,-0.83,0.958,1.37,-1.62 (inactive)
C=C(/C(=C/C[C@H](OC(=O)c1ccncc1)c1ccccc1OCCO)c1cc(C(=O)OC)ccc1OC)C(C)C,0.32,1.08,-0.145,0.314,1.07,1.39,-0.032,0.67,0.351,-0.538 (inactive)
COC(=O)C(CC#Cc1ccc2c(c1)[C@]1(C(=O)N2)[C@H](c2ccc(O)cc2)N2[C@H](c3ccccc3)[C@H](c3ccccc3)OC(=O)[C@H]2[C@@H]1C(=O)N1CCc2cc(OC)c(OC)cc2C1)C(=O)OC,1.54,0.953,-0.0453,0.742,1.36,1.17,-0.654,1.54,0.384,-0.0494 (inactive)
Cc1ccc(S[C@]2(C(=O)NCC(F)(F)F)CC(=O)N(C3CCCCC3)[C@@H]2c2ccc(CO)cc2)cc1,1.12,0.408,-0.35,-0.0988,-0.16,-0.257,2.02,-0.583,0.235,-0.0377 (inactive)
NCCCC[C@@H]1NC(=O)[C@H]2C[C@@H](C(=O)O)[C@@H](c3cccc(OCCO)c3)N2C1=O,3,1.26,0.188,0.577,1.41,1.69,-1.44,1.64,1.44,-1.08 (inactive)
CCCCC(O)C1C=CC2C(=O)N(C)C(=O)C2N1Nc1ccccc1 (stereo not given),1.86,0.603,0.383,0.416,0.0471,-0.614,-0.771,-0.291,0.0187,0.16 (inactive)
O=C1O[C@H](c2ccccc2)[C@H](c2ccccc2)N2[C@H]1[C@@H](C(=O)N1CCN(c3ncccn3)CC1)[C@]1(C(=O)Nc3ccccc31)[C@H]2c1ccc(O)cc1,2.34,1.07,0.759,0.635,0.889,0.451,0.028,-0.116,0.185,-1.3 (inactive)
C=C(CCCC)C(=O)CC[C@H](OC(C)=O)c1ccccc1OCCO,0.0808,-0.167,-0.176,-0.107,1.16,0.105,-0.012,1.36,0.737,-0.722 (inactive)
COC(=O)[C@@]1(Cc2ccc(OC)cc2)[C@@H]2[C@@H](CC(=O)[C@H]2CC(=O)C(=O)N2CCCC2)CN1C(=O)c1ccccc1,2.96,1.27,0.888,1,0.713,-0.256,0.483,-0.265,1.47,0.596 (inactive)
[N-]=[N+]=NCc1ccccc1[C@H]1OC(c2ccc(OCCCO)cc2)=N[C@@]1(Cc1ccccc1)C(=O)N1CCOCC1,1.44,1.26,0.46,0.992,0.25,1.48,0.343,-0.155,0.723,-0.372 (inactive)
COCCCNC(=O)[C@@]1(Sc2ccc(C)cc2)CC(=O)N(C2CCCCC2)[C@@H]1c1ccc(CO)cc1I,1.74,1.18,0.737,0.922,1.09,0.659,0.816,0.136,0.814,0.235 (inactive)
C=CCC(OC(C)=O)[C@@H]1[C@@H](N(Cc2cc3ccccc3o2)C(=O)c2ccc(-c3ccccc3)cc2)c2cc(OCCCO)ccc2N1C(=O)c1ccc2ccccc2n1 (stereo not given in full),-0.492,-1.42,0.202,-0.858,0.313,-0.171,1.71,-0.194,-0.0535,-0.847 (inactive)
COC(=O)[C@]1(CO)N=C(c2ccc(OCCCO)cc2)O[C@@H]1c1ccccc1CN=[N+]=[N-],0.477,0.286,0.1,-0.353,0.996,0.435,-0.232,0.341,-0.342,-0.676 (inactive)

Compound,composite z-score [1],composite z-score [2],composite z-score [3],composite z-score [4],composite z-score [5],composite z-score [6],z-score [7],composite z-score (Lefty1),composite z-score [8],z-score [9]
C=CC(CO)NC(=O)OCC1c2ccccc2-c2ccccc21 (stereo not given),0.311,0.421,0.476,0.578,0.763,0.415,0.02,0.618,-0.105,-0.409 (inactive)
COc1ccc([Si](C)(C)[C@H]2[C@H](CCO)O[C@@]3(C(=O)N(Cc4ccccc4)c4ccc(N(C=O)c5ccccc5)cc43)[C@@H]2C)cc1,0.359,0.644,0.274,0.605,0.919,0.25,0.821,1.01,0.153,0.457 (inactive)
COc1ccc([Si](C)(C)[C@H]2[C@H](CC(=O)N3Cc4ccccc4C[C@H]3CO)O[C@@]3(C(=O)N(Cc4cccc(N5C(=O)c6cccc7cccc5c67)c4)c4ccccc43)[C@@H]2C)cc1,0.577,1.16,0.463,-0.0297,1.18,1.59,1.03,1.53,0.108,-1.53 (inactive)
CCCCC(O)C1C=CC2C(=O)NC(=O)C2N1Nc1ccccn1 (stereo not given),1.12,0.0748,0.205,-0.796,-0.117,0.256,-0.0561,-0.0094,0.135,-0.407 (inactive)
C[N+](C)(C)CCCCCCNC(=O)[C@@H]1C[C@@H]2C(=O)N[C@@H](Cc3ccccc3)C(=O)N2[C@@H]1c1ccc(O)cc1,2.13,1.21,-0.371,0.533,1.43,1.65,-0.247,1.63,0.702,0.344 (inactive)
CN1C(=O)[C@]2(CCS(=O)(=O)c3ccccc3)N=C(c3ccc(OCCCO)cc3)O[C@@H]2c2ccccc21,2.44,1.27,1.26,0.495,1.47,0.699,1.87,0.34,0.318,-1.76 (inactive)
C=CC[C@@]1(C(=O)N(C)C)N=C(c2ccc(OCCCO)cc2)O[C@@H]1c1ccccc1,2.63,1.24,0.356,0.3,0.0236,0.298,-0.324,-0.68,1.02,0.213 (inactive)
O=C1NC(=O)C2C1C=CC(C(O)c1cccc(O)c1)N2Nc1ccc(Cl)cc1Cl (stereo not given),0.33,-0.0332,0.263,-0.348,-0.127,0.0853,-0.812,-0.317,0.447,-0.259 (inactive)
COc1ccc(NN2C(C(O)c3cc(C(F)(F)F)cc(C(F)(F)F)c3)C=CC3C(=O)N(C4CCCCC4)C(=O)C32)cc1 (stereo not given),0.764,1.1,0.359,0.895,0.544,-0.0047,-0.822,-0.364,1.2,0.36 (inactive)
COc1ccc(CCNC(=O)[C@@]2(Sc3ccc(C)cc3)CC(=O)N(C(C)C)[C@@H]2c2ccc(CO)cc2)cc1,0.8,-0.594,-0.13,-1.3,-0.616,-1.26,0.339,-0.919,-0.29,-0.424 (inactive)
NC(=O)NCC#Cc1ccc2c(c1)[C@]1(C(=O)N2)[C@H](C(=O)Nc2nc3ccccc3s2)[C@H]2C(=O)O[C@H](c3ccccc3)[C@H](c3ccccc3)N2[C@@H]1c1ccc(OCCO)cc1,-0.497,0.094,0.268,-0.3,1.37,0.746,-2.21,-0.276,0.441,-1.96 (inactive)
COc1ccccc1CN1C(=O)c2ccccc2[C@@H](C(=O)NCCCN(C)C)[C@@H]1c1ccc(CO)cc1,0.802,0.232,-0.492,-0.741,0.104,0.303,2.1,0.409,0.131,0.731 (inactive)
COc1ccc([Si](C)(C)[C@H]2[C@H](CCO)O[C@@]3(C(=O)N(Cc4ccc(N5CCOC5=O)cc4)c4ccccc43)[C@@H]2C)cc1,0.965,0.516,0.5,0.45,-0.11,-0.271,0.533,0.263,0.433,-0.605 (inactive)
C=C(COC)C(=O)CC[C@@H](OC(C)=O)c1ccc(OCCO)cc1,0.476,-0.358,-0.822,-0.467,1.25,0.945,-0.576,0.843,0.774,-1.73 (inactive)
CCCCCCCCCCC(O)C1C=CC2C(=O)N(C)C(=O)C2N1N1CCCCC1 (stereo not given),0.373,-0.768,0.0399,-1.27,-2.14,-1.02,0.44,-1.84,-0.325,-0.224 (inactive)
CN(C)C(=O)[C@]1(Cc2ccccc2)N=C(c2ccc(OCCCO)cc2)O[C@@H]1c1ccccc1,2.94,1.25,0.593,1,0.973,-0.263,0.473,-0.222,1.2,-0.701 (inactive)
